# RORgamma inh: blocks mouse ROR gamma transcriptional activity | Potency, µM (highest dose often 53.6 µM), without a hit: at the highest dose activity change, negative = inhibition, usual class: inhibitors | Drosophila S2 Gal4-RORgamma UAS-luciferase reporter, 20 h | 310,000 tested, 5.4% active | P51450; further: potency means the concentration at half of the fitted maximal effect; on the % scale 0 is the no-effect control and ±100 the full control effect; nearly all actives have a fitted effect of over 60% in size
# Target sequence (P51450 whole entry, looked up, the tested form may be a part): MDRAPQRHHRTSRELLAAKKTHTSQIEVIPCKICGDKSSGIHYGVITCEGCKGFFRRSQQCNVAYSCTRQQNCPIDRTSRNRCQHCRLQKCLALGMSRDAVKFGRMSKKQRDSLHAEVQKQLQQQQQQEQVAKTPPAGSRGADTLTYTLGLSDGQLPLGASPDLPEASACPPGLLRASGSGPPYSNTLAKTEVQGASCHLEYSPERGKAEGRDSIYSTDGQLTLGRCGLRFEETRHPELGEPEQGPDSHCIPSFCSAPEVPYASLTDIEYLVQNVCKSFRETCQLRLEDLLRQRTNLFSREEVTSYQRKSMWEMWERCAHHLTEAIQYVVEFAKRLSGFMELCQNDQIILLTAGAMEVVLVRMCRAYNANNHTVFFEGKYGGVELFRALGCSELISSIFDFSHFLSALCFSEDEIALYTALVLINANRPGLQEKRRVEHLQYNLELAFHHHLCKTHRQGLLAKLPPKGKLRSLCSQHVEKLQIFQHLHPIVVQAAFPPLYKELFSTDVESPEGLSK
#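 Luciferase reporter read in Schneider cells carrying Gal4-RORγ (mouse) and UAS-Photinus luciferase; cells given compound 1 h before 700 uM copper sulfate induction, then incubated 20 h at ambient temperature.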
# MCF10A rerep: induces DNA re-replication in MCF 10a normal breast cells; Potency, µM (titrated, usually from 46.1 µM), for inactives: at the top dose activity, positive = re-replication, usual class: activators; AID 624296; MCF 10A DNA re-replication, Hoechst nuclear intensity, 48 h; 350,000 tested, 2.9% active; further: potency means the concentration at half of the fitted maximal effect; % of control where 0% means no effect; nearly all actives have a fitted effect of over 50% in size
# SW480 rerep: inducers of DNA re-replication in SW480 colon cancer cells; SW480 DNA re-replication, Hoechst DNA content imaging, 48 h; Potency, µM (highest dose often 46.1 µM), for the others: top-dose re-replication activation, usual class: activators; 340,000 tested, 1.8% active; AID 624297; further: potency means the concentration at half of the fitted maximal effect; % of control where 0% means no effect; nearly all actives have a fitted effect of over 55% in size
#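 Treated cells incubate 48 hr (37 C, 5% CO2), are stained 40 min with Hoechst, and nuclear fluorescence is enumerated; a rise in nuclei with high DNA signal marks re-replication.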
# Gal4-VP16 FLuc: counter-screen for ROR gamma inhibitors: Gal4-VP16 reporter; Drosophila S2 Gal4-VP16 UAS-luciferase, luminescence, 20 h; Potency, µM (highest dose often 53.6 µM), for inactives: at the top dose activity, negative = inhibition, most hits filed as inhibitors; 310,000 tested, 3.5% active;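 further: Gal4-VP16 expression switched on by copper sulfate through the metallothionein promoter; potency means the concentration at half of the fitted maximal effect; on the % scale 0 is the no-effect control and ±100 the full control effect; nearly all actives have a fitted effect of over 50% in size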
# IL-1B inflam inh: inhibitors of inflammasome signaling (IL-1 beta secretion); activity change, % at 57.5 µM; 360,000 tested, 4.7% active; THP-1 LPS/ATP IL-1B secretion, AlphaLISA, 16 h; stronger effect = lower value; in the data active means activity change below about -50%; inconclusive means mostly about -30% to -49%; further: on the % scale 0 is the no-effect control and ±100 the full control effect
#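 THP-1 cells pretreated 1 hr with compounds (up to 57.5 uM final), then stimulated with LPS (250 ng/mL final) plus ATP (1.25 mM final); secreted IL-1B measured by AlphaLISA after 16 hr, decreased signal indicating inhibition.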
# An asterisk follows results filed as active; ? = inconclusive; nt = not tested or not shown; [ ] = another dose, or the depositor's remark. Shown are actives, neighbours in structure and some others; about 11% of the full set was active somewhere. Unless noted, the call rests on the fitted dose curve; in most records, active means well fitted curve in the direction sought with a large enough effect; inconclusive means small, poorly fitted or top-dose-only effect, or another doubt; inactive means no such curve, though single readings can be large; an effect the other way counts as inactive or inconclusive.
SMILES,RORgamma inh,MCF10A rerep,SW480 rerep,Gal4-VP16 FLuc,IL-1B inflam inh
CC1(Cc2ccc(OC(F)(F)F)cc2)C(=O)Nc2c(Cl)ccc(Cl)c21 (centres undefined),nt,nt,nt,nt,48
Cc1ccc(C)c(-n2sc3ccc(F)cc3c2=O)c1,nt,?,18µM*,nt,-106*
COCCNS(=O)(=O)c1cc(-c2nn(C)c(=O)c3ccccc23)ccc1C,-20%,0%,-4%,7%,24
COc1ccc(/C=N/NC(=S)Nc2cc(S(=O)(=O)N3CCOCC3)ccc2N2CCOCC2)cc1O,?,?,?,?,0
COc1cc(OC)c(NC(=S)NCc2ccccc2)cc1Cl,11µM*,-2%,-3%,?,-13
CCc1ccccc1-n1ncc(C(=O)Nc2ccc(OC)cc2)c1C,nt,16%,?,nt,-65*
CC(Sc1ccc2ccccc2c1)C(=O)NC(N)=O (centres undefined),18%,-1%,2%,-14%,-6
Cc1ccc(N=c2ssnc2Cl)cc1,13µM*,?,?,?,-17
NS(=O)(=O)c1ccc(NC(=S)Nc2ccc(F)c(F)c2)cc1,-20%,2%,-5%,5%,12
O=C(Nc1ccc(Br)c2ccccc12)c1ccc2ccccc2c1O,?,3.3µM*,2%,?,-51*
CCC[C@@H]1C[C@@H](C(=O)N[C@@H]([C@H]2O[C@H](SC)[C@H](O)[C@@H](O)[C@H]2O)[C@@H](C)O)N(C)C1,-12%,-3%,10%,3%,nt
CCOC(=O)Cc1nnc(NC(=O)CSc2nncn2C)s1,-7%,6.5µM*,?,8%,17
CC1CCC(CN2C(Nc3ccccc3)=NC[C@@H]2Cc2ccccc2)CC1 (some centres undefined),nt,3%,19%,nt,-23
CCc1ccc2nc(Nc3nc(COC)cc(=O)[nH]3)nc(C)c2c1,-23%,13%,0%,-11%,?
COc1cc(N2N=C(c3ccccc3)CC2c2ccccc2)c(C=O)cc1C=O (centres undefined),-20%,?,18%,-4%,8
Cc1ccc(N/C(N)=N/c2nc(CSc3nnc(C)s3)cc(=O)[nH]2)c(C)c1,23%,5.8µM*,?,?,68
Cc1ccc(N=C2NC(=O)/C(=C/c3cn(C)c4ccccc34)S2)cc1C,13µM*,21µM*,?,?,-25
Cc1ccc2nc3c(cc(C(=O)NCCc4ccccc4)c(=N)n3CCN3CCOCC3)c(=O)n2c1,6%,18µM*,5.2µM*,0%,2
O=C1OCC2=C1C(c1ccc(F)cc1)c1cc3c(cc1N2)OCCO3 (centres undefined),-15%,?,0.1µM*,3%,66
CC1(C)Cc2c(c(N3CCOCC3)nc3snc(NC(=O)c4ccccc4)c23)CO1,-16%,1%,0%,?,-11
CC1(C)OC2OC(C(=O)N/N=C/c3cc(Br)ccc3O)C3OC(C)(C)OC3C2O1 (centres undefined),1.6µM*,?,16µM*,?,0
OCCN1CCN(C2Cc3cc(Cl)ccc3Sc3ccc(Cl)cc32)CC1 (centres undefined) (tested in a mixture with another compound),15%,?,?,-1%,-98*
Cn1cnnc1SCC(=O)n1c2ccccc2c2ccccc21,-10%,17%,1%,-5%,17
Cc1ccc(NC(=O)c2cc(S(=O)(=O)NCCc3ccccc3)ccc2F)cc1Cl,?,17%,9%,?,-88*
COc1ccc(/C=N/NC(=O)c2ccc(NC(C)=O)cc2)cc1COc1ccc(F)cc1F,11µM*,2%,-6%,10µM*,0
SMILES,RORgamma inh,MCF10A rerep,SW480 rerep,Gal4-VP16 FLuc,IL-1B inflam inh
Cc1cccc(C)c1[N+](=O)[O-],13%,nt,nt,2%,nt
Cn1c(=O)n(C)c2cc([N+](=O)[O-])c(N3CCN(C(=O)c4ccc(F)cc4)CC3)cc21,20%,9%,-6%,-3%,30
COc1cccc(-c2nc(CS(=O)(=O)CC(=O)NC3CCCc4ccccc43)c(C)o2)c1 (centres undefined),-3%,-6%,21%,3%,-10
N#Cc1c(-c2ccc(Br)cc2)cc(-c2cccnc2)nc1N,-8%,17%,-3%,-11%,-9
COC(=O)C/C=C\[C@@H](C)[C@@H](/C=N\O[C@@H]1O[C@H](COC(C)=O)[C@H](OC(C)=O)[C@H](OC(C)=O)[C@H]1OC(C)=O)OC,-5%[10 µM],nt,nt,-5%[10 µM],nt
Cc1c(NC(=O)COC(=O)c2ccc(Cl)nc2)c(=O)n(-c2ccccc2)n1C,nt,-3%,1%,nt,-13
O=C(Nc1ccccn1)C1CCN(S(=O)(=O)c2ccc(Cl)cc2)CC1,nt,1%,?,nt,-68*
CCNC(=S)Nc1ccc(Cl)cc1,8.9µM*,3%,-2%,-83%,16
CCCCCCCCC1=NCCc2c1[nH]c1ccccc21,-23%,12µM*,?,3%,-94*
c1ccc(Cn2c(NCc3ccccn3)nc3ccccc32)cc1,10µM*,1%,6%,-6%,-27
CC(=O)c1cccc(Nc2cc(C)nc3c(C)cc(C)cc23)c1,3%,?,10%,-18%,-53*
Cc1cccnc1C(NC(=O)C1CCN(CCCc2ccccc2)CC1)c1ccc(Cl)cc1 (centres undefined),nt,nt,nt,nt,-57*
CC1CN(C(=O)c2cc(S(=O)(=O)N3CCN(c4ccccc4)CC3)ccc2Cl)CC(C)O1 (centres undefined),nt,6%,-5%,nt,5
O=C1NC(c2ccccc2)C(c2ccccc2)N1 (centres undefined),nt,-2%,0%,nt,17
COc1ccc(NC(=O)CN(C)C(=O)c2cn(-c3ccccc3)nc2-c2ccc(F)cc2)cc1,nt,8%,-9%,nt,-53*
CC(NC(=O)c1sc2cc([N+](=O)[O-])ccc2c1Cl)C(C)(C)C (centres undefined),?,16%,2%,13µM*,?
CCCCNC(=S)NNC(=O)c1csc(C)c1C,?,7%,-7%,14µM*,0
COc1ccc2c(c1)c(CC(=O)Nc1ccccc1OC)c(C)n2C(=O)c1ccc(Cl)cc1,25%,16µM*,0%,-11%,0
COc1cccc(CCC2C(=O)CCCC2=O)c1,nt,?,?,nt,18
O=C1CCC/C1=C\c1ccccc1,-16%,-1%,-1%,6%,10
O=C(NC1CC1)C1CCN(C2CCN(C(=O)c3c(F)cccc3Cl)CC2)CC1,-16%,-1%,21%,-6%,-5
Cc1ccc([C@@H]2CC=C(C(=O)O)[C@H](c3ccc(Cl)cc3)N2S(=O)(=O)c2ccccc2C)cc1,nt,-32%,0%,nt,40
Nc1c(C(=O)Nc2ccc(F)cc2)sc2nc(-c3ccco3)ccc12,-2%,?,?,-6%,-4
Fc1ccc(CN2CCN(c3ncnc4scc(-c5ccccc5)c34)CC2)cc1,13%,8%,-13%,-5%,?
CCOc1ccc(C(=O)Nc2ccc(NC(=O)c3ccco3)c(Cl)c2)cc1Cl,36%,?,?,6%,-7
